What all share (test): PBM; 200 nM protein, PBS
Settings in all cases: dsDNA, one strand shown

The target of assay [1] is HOXB4 (Homo sapiens, UniProt P17483 148-234).
In assay [2] the target is T1, VENTX (Homo sapiens, UniProt O95231 78-163, R121Q).
T1 sequence: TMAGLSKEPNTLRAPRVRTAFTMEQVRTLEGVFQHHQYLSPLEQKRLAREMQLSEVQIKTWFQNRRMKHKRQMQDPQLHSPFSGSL

Assay [3] addresses HOXA4 (Homo sapiens, UniProt Q00056 201-287, W262R).
Another assay addresses ALX4 (Homo sapiens, UniProt Q9H161 200-286).
For assay [4], the target named is T2, VENTX (Homo sapiens, UniProt O95231 78-163, Y115F).
T2 sequence: T1 sequence with Y38F, Q44R

Another assay deals with HOXA2 (Homo sapiens, UniProt O43364 129-215, R185T).
Chain of HOXA2 (O43364 129-215 R185T): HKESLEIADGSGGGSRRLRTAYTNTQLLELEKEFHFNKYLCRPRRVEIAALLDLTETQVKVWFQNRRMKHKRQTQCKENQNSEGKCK
Assay [5] concerns the target HOXA4 (Homo sapiens, UniProt Q00056 201-287, R217L).
Assay [6] deals with HOXB4 (Homo sapiens, UniProt P17483 148-234, V174I).
Chain of HOXB4 (Homo sapiens, UniProt P17483 148-234, V174I) (P17483 148-234 V174I): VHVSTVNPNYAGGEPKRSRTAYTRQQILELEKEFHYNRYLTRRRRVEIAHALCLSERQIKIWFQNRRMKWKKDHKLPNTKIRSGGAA
For assay [7], the target named is HOXA4 (Homo sapiens, UniProt Q00056 201-287).
Chain of HOXA4 (Homo sapiens, UniProt Q00056 201-287) (Q00056 201-287): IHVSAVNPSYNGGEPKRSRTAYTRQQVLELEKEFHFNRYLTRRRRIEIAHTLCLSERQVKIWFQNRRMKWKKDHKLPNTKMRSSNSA
Assay [8] concerns the target MSX2 (Homo sapiens, UniProt P35548 130-214).
Assay [9] has as its target MSX2 (Homo sapiens, UniProt P35548 130-214, F161Y).
For assay [10], the target named is VAX1 (Homo sapiens, UniProt Q5SQQ9 86-172, T142I).
Chain of VAX1 (Homo sapiens, UniProt Q5SQQ9 86-172, T142I) (Q5SQQ9 86-172 T142I): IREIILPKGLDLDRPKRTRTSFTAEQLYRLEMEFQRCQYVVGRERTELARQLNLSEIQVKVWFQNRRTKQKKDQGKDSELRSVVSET
Assay [11] has as its target HOXA4 (Homo sapiens, UniProt Q00056 201-287, W262F).
Assay [12] addresses VAX1 (Homo sapiens, UniProt Q5SQQ9 86-172, K157R).
The target of assay [13] is PRRX1 (Homo sapiens, UniProt P54821 80-166, F113S).
Chain of PRRX1 (Homo sapiens, UniProt P54821 80-166, F113S) (P54821 80-166 F113S): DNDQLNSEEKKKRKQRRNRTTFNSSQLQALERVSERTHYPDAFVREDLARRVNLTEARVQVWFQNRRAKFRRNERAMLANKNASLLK
For assay [14], the target named is T3, PAX4 (Homo sapiens, UniProt O43316 9-242, R200Q).
T3 sequence: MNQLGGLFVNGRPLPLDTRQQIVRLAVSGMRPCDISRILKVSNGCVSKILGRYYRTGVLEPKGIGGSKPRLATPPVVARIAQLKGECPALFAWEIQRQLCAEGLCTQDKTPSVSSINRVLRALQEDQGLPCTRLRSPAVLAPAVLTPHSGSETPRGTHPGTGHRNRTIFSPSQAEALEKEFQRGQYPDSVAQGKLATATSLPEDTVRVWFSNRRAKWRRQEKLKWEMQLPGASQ

Assay [15] addresses PRRX1 (Homo sapiens, UniProt P54821 80-166).
The target of assay [16] is T4, PAX4 (Homo sapiens, UniProt O43316 9-242, R200K).
T4 sequence: T3 sequence with Q192K

For assay [17], the target named is T5, PAX4 (Homo sapiens, UniProt O43316 9-242, F177V).
T5 sequence: T3 sequence with F169V, Q192R

Assay [18] deals with T6, PAX4 (Homo sapiens, UniProt O43316 9-242, F177Y).
T6 sequence: T3 sequence with F169Y, Q192R

Numbering of substitutions follows the chain as printed.

The record followed here is article PMC11006913.

Chain of HOXA4 (Homo sapiens, UniProt Q00056 201-287, R217L) (Q00056 201-287 R217L): as the sequence (Q00056 201-287) above, with R17L counted along it
Chain of ALX4 (Q9H161 200-286): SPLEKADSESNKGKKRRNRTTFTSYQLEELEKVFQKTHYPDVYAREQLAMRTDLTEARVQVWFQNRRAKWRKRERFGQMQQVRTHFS
Chain of MSX2 (Homo sapiens, UniProt P35548 130-214) (P35548 130-214): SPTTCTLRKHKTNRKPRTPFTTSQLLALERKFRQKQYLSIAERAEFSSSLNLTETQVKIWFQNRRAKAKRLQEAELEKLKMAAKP
Chain of PRRX1 (Homo sapiens, UniProt P54821 80-166) (P54821 80-166): as the sequence (P54821 80-166 F113S) above, with S34F counted along it
Chain of VAX1 (Homo sapiens, UniProt Q5SQQ9 86-172, K157R) (Q5SQQ9 86-172 K157R): as the sequence (Q5SQQ9 86-172 T142I) above, with I57T, K72R counted along it
Chain of HOXA4 (Homo sapiens, UniProt Q00056 201-287, W262F) (Q00056 201-287 W262F): as the sequence (Q00056 201-287) above, with W62F counted along it
Chain of HOXB4 (Homo sapiens, UniProt P17483 148-234) (P17483 148-234): as the sequence (P17483 148-234 V174I) above, with I27V counted along it
Chain of MSX2 (Homo sapiens, UniProt P35548 130-214, F161Y) (P35548 130-214 F161Y): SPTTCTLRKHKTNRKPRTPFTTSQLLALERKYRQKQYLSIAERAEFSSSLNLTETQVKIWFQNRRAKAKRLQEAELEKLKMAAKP
Chain of HOXA4 (Homo sapiens, UniProt Q00056 201-287, W262R) (Q00056 201-287 W262R): as the sequence (Q00056 201-287) above, with W62R counted along it

As for GGCAATTA, the binding signal is 13.1 upbm affinity estimate (log intensity, higher = more binding, comparable within an allelic series) in the assay with HOXB4 [1]; 11.9 upbm affinity estimate (log intensity, higher = more binding, comparable within an allelic series) in the assay with VENTX [2]; 10.5 upbm affinity estimate (log intensity, higher = more binding, comparable within an allelic series) with HOXA4 [3]; 13.6 upbm affinity estimate (log intensity, higher = more binding, comparable within an allelic series) with ALX4; 11.8 upbm affinity estimate (log intensity, higher = more binding, comparable within an allelic series) with VENTX [4]; 13 upbm affinity estimate (log intensity, higher = more binding, comparable within an allelic series) with HOXA2. Moreover, the binding signal is 12.1 upbm affinity estimate (log intensity, higher = more binding, comparable within an allelic series) in the assay with HOXA4 [5]; 13.6 upbm affinity estimate (log intensity, higher = more binding, comparable within an allelic series) with HOXB4 [6]; 13.7 upbm affinity estimate (log intensity, higher = more binding, comparable within an allelic series) with HOXA4 [7]; 13.9 upbm affinity estimate (log intensity, higher = more binding, comparable within an allelic series) with MSX2 [8]; 13.6 upbm affinity estimate (log intensity, higher = more binding, comparable within an allelic series) with MSX2 [9]; 13 upbm affinity estimate (log intensity, higher = more binding, comparable within an allelic series) with VAX1 [10]. Moreover, the binding signal is 11.4 upbm affinity estimate (log intensity, higher = more binding, comparable within an allelic series) with HOXA4 [11] and 12.8 upbm affinity estimate (log intensity, higher = more binding, comparable within an allelic series) with VAX1 [12].

As for CAATTAAG, the binding signal is 13 upbm affinity estimate (log intensity, higher = more binding, comparable within an allelic series) with HOXB4 [1]; 12 upbm affinity estimate (log intensity, higher = more binding, comparable within an allelic series) with VENTX [2]; 10.6 upbm affinity estimate (log intensity, higher = more binding, comparable within an allelic series) in the assay with HOXA4 [3]; 13.9 upbm affinity estimate (log intensity, higher = more binding, comparable within an allelic series) in the assay with ALX4; 11.3 upbm affinity estimate (log intensity, higher = more binding, comparable within an allelic series) with PRRX1 [13]; 11.6 upbm affinity estimate (log intensity, higher = more binding, comparable within an allelic series) with VENTX [4]. The binding signal was 12.9 upbm affinity estimate (log intensity, higher = more binding, comparable within an allelic series) in the assay with HOXA2; 12.1 upbm affinity estimate (log intensity, higher = more binding, comparable within an allelic series) with HOXA4 [5]; 13.7 upbm affinity estimate (log intensity, higher = more binding, comparable within an allelic series) in the assay with HOXB4 [6]; 11.9 upbm affinity estimate (log intensity, higher = more binding, comparable within an allelic series) with PAX4 [14]; 13.8 upbm affinity estimate (log intensity, higher = more binding, comparable within an allelic series) with HOXA4 [7]; 13.9 upbm affinity estimate (log intensity, higher = more binding, comparable within an allelic series) with MSX2 [8]. For the same sequence, the binding signal with MSX2 [9] was 13.4 upbm affinity estimate (log intensity, higher = more binding, comparable within an allelic series); with VAX1 [10], 12.8 upbm affinity estimate (log intensity, higher = more binding, comparable within an allelic series); in the assay with HOXA4 [11] it was 11.7 upbm affinity estimate (log intensity, higher = more binding, comparable within an allelic series); in the assay with PRRX1 [15], 13.3 upbm affinity estimate (log intensity, higher = more binding, comparable within an allelic series); with VAX1 [12], 12.5 upbm affinity estimate (log intensity, higher = more binding, comparable within an allelic series).

AAATTAAT: the binding signal was 12.9 upbm affinity estimate (log intensity, higher = more binding, comparable within an allelic series) with HOXB4 [1]; 10.6 upbm affinity estimate (log intensity, higher = more binding, comparable within an allelic series) with HOXA4 [3]; 14 upbm affinity estimate (log intensity, higher = more binding, comparable within an allelic series) with ALX4; 11.9 upbm affinity estimate (log intensity, higher = more binding, comparable within an allelic series) with PAX4 [16]; 11.2 upbm affinity estimate (log intensity, higher = more binding, comparable within an allelic series) in the assay with PRRX1 [13]; 12.1 upbm affinity estimate (log intensity, higher = more binding, comparable within an allelic series) with HOXA4 [5]. The binding signal was 13.6 upbm affinity estimate (log intensity, higher = more binding, comparable within an allelic series) with HOXB4 [6]; 12.4 upbm affinity estimate (log intensity, higher = more binding, comparable within an allelic series) with PAX4 [14]; 10.7 upbm affinity estimate (log intensity, higher = more binding, comparable within an allelic series) with PAX4 [17]; 13.6 upbm affinity estimate (log intensity, higher = more binding, comparable within an allelic series) with HOXA4 [7]; 13.4 upbm affinity estimate (log intensity, higher = more binding, comparable within an allelic series) with MSX2 [8]; 11.2 upbm affinity estimate (log intensity, higher = more binding, comparable within an allelic series) with PAX4 [18]. The binding signal with MSX2 [9] is 13.1 upbm affinity estimate (log intensity, higher = more binding, comparable within an allelic series); with VAX1 [10], 12.5 upbm affinity estimate (log intensity, higher = more binding, comparable within an allelic series); with HOXA4 [11] it was 11.5 upbm affinity estimate (log intensity, higher = more binding, comparable within an allelic series); in the assay with PRRX1 [15] it was 13.3 upbm affinity estimate (log intensity, higher = more binding, comparable within an allelic series); with VAX1 [12] it was 12.4 upbm affinity estimate (log intensity, higher = more binding, comparable within an allelic series).

For the sequence CAATTATC, the binding signal with HOXB4 [1] was 13 upbm affinity estimate (log intensity, higher = more binding, comparable within an allelic series); in the assay with VENTX [2] it was 11.7 upbm affinity estimate (log intensity, higher = more binding, comparable within an allelic series); with HOXA4 [3] it was 10.5 upbm affinity estimate (log intensity, higher = more binding, comparable within an allelic series); with ALX4, 13.8 upbm affinity estimate (log intensity, higher = more binding, comparable within an allelic series); in the assay with PRRX1 [13], 11.3 upbm affinity estimate (log intensity, higher = more binding, comparable within an allelic series); with HOXA2, 12.4 upbm affinity estimate (log intensity, higher = more binding, comparable within an allelic series). The binding signal with HOXA4 [5] was 11.9 upbm affinity estimate (log intensity, higher = more binding, comparable within an allelic series); in the assay with HOXB4 [6], 13.6 upbm affinity estimate (log intensity, higher = more binding, comparable within an allelic series); in the assay with PAX4 [14], 11.8 upbm affinity estimate (log intensity, higher = more binding, comparable within an allelic series); with HOXA4 [7], 13.6 upbm affinity estimate (log intensity, higher = more binding, comparable within an allelic series); in the assay with MSX2 [8] it was 13.9 upbm affinity estimate (log intensity, higher = more binding, comparable within an allelic series); with MSX2 [9], 13.7 upbm affinity estimate (log intensity, higher = more binding, comparable within an allelic series). The binding signal with HOXA4 [11] was 11.2 upbm affinity estimate (log intensity, higher = more binding, comparable within an allelic series); with PRRX1 [15], 13.4 upbm affinity estimate (log intensity, higher = more binding, comparable within an allelic series).

On to GTAATTGA, for which the binding signal in the assay with HOXB4 [1] was 13.1 upbm affinity estimate (log intensity, higher = more binding, comparable within an allelic series); with HOXA4 [3], 10.4 upbm affinity estimate (log intensity, higher = more binding, comparable within an allelic series); with ALX4 it was 13.8 upbm affinity estimate (log intensity, higher = more binding, comparable within an allelic series); in the assay with PRRX1 [13], 11 upbm affinity estimate (log intensity, higher = more binding, comparable within an allelic series); with HOXA2, 12.5 upbm affinity estimate (log intensity, higher = more binding, comparable within an allelic series); with HOXA4 [5] it was 12 upbm affinity estimate (log intensity, higher = more binding, comparable within an allelic series). The binding signal with HOXB4 [6] is 13.8 upbm affinity estimate (log intensity, higher = more binding, comparable within an allelic series); with HOXA4 [7] it was 13.5 upbm affinity estimate (log intensity, higher = more binding, comparable within an allelic series); with MSX2 [8], 13.7 upbm affinity estimate (log intensity, higher = more binding, comparable within an allelic series); in the assay with MSX2 [9], 13.4 upbm affinity estimate (log intensity, higher = more binding, comparable within an allelic series); with VAX1 [10] it was 12.4 upbm affinity estimate (log intensity, higher = more binding, comparable within an allelic series); with HOXA4 [11], 11.2 upbm affinity estimate (log intensity, higher = more binding, comparable within an allelic series). For the same sequence, the binding signal in the assay with PRRX1 [15] is 13.3 upbm affinity estimate (log intensity, higher = more binding, comparable within an allelic series); with VAX1 [12], 12.6 upbm affinity estimate (log intensity, higher = more binding, comparable within an allelic series).
